Screening results deposited in PubChem BioAssay by The Scripps Research Institute Molecular Screening Center.
Most compounds without a hit are left out; they make up all but 4.8% or so of the library.
ssDAF12 agonist – activates DAF-12 receptor from parasite S. stercoralis; activation, % at 6.8 µM; 1% of 370,000 active; HEK293 ssDAF-12/GRIP1 lit1-tk-luc reporter, luminescence; % of 3 µM dafachronic acid response;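 active means activation above the mean over all tested compounds plus 3 SD, cut at about 0.9% in these data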
hcDAF12 agonist – activators of H. contortus DAF-12 nuclear receptor | HEK293 hcDAF-12 lit1-tk-luc reporter, luminescence; 0% DMSO, 100% Δ7-dafachronic acid | activation, % at 6.8 µM | 1.4% of 370,000 active;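 active means activation above the mean of all tested compounds plus 3 SD, cut at about 5.5% in these data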
DAX1 inh-1 – inhibitors of human orphan nuclear receptor DAX1 (NR0B1); HEK293 Gal4-DAX1 luciferase reporter, luminescence; inhibition, % at 6.75 µM; 0.99% of 340,000 active;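 active means inhibition above the mean over all tested compounds plus 3 SD, cut at about 4.2% in these data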;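 further: inhibition shows as a rise in luminescence from relieved DAX1 repression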
Target sequence (P51843 207-470 limits assumed): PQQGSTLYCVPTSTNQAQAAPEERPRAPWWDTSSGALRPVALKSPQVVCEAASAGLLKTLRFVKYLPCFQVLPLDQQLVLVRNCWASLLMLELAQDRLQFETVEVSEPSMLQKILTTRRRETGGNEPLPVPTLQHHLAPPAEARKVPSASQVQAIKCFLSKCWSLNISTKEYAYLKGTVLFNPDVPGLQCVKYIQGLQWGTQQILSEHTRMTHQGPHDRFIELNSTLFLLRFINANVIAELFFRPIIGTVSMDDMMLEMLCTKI
DAX1 inh-2 – blocks DAX1 repression of SF-1 activated StAR promoter | HEK293T StAR-luciferase reporter, SF-1/DAX-1 repression relief | inhibition, % at 6.8 µM | 1.1% of 370,000 active;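 active means inhibition above the mean over all tested compounds plus 3 SD, cut at about 3.6% in these data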;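 further: higher inhibition means more luminescence from relief of DAX-1 repression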
hgDAF-12 ag – agonists of H. glycines DAF-12 nuclear receptor. HEK293 GAL4-hgDAF12 UAS-luciferase reporter, agonist luminescence; normalized to butyrate control. activation, % at 6.8 µM. 1.8% of 370,000 active;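 active means activation above a cutoff set at the mean of all screened compounds plus 3 SD, cut at about 10% in these data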
SMARCA2 act – increases SMARCA2 function in MMTV reporter cells | MG213 cells, MMTV-luciferase reporter, dexamethasone, overnight | activation, % at 9.1 µM | 1% of 370,000 active | AID 652017; in the data active means activation above about 7.8%
Of the large screens only hits and unclear results are named; the others gave an inactive call.

Cc1cc(C)c2nc3sc(C(=O)N4CCOCC4)c(N)c3cc2c1	hcDAF12 agonist 5.7, DAX1 inh-2 4.1
Cc1csc(NC(=O)Cn2nc(C)c([N+](=O)[O-])c2C)n1	ssDAF12 agonist 2.9
CN1Cc2nnn(Cc3ccccc3)c2-c2cc(N3CCCC3)ccc2S1(=O)=O	none (no result: DAX1 inh-1)
OC1COC(c2ccccc2)OC1C1OC(c2ccccc2)OCC1O (stereo not drawn)	DAX1 inh-1 4.9
O=C(CNc1cccc([N+](=O)[O-])c1)NC(=O)NC1CCCCC1	none
CCOC(=O)c1c(NC(=O)CN2CCN(S(=O)(=O)c3cc(Cl)ccc3Cl)CC2)sc(C(=O)N(C)C)c1C	none
Nc1[nH]n(-c2ccccc2)c(=O)c1N=Nc1ccccc1	ssDAF12 agonist 1.3
CC(=O)c1ccc(Nc2ncnc3c2oc2ccccc23)cc1	ssDAF12 agonist 1.0
C=CCn1c(SC(C)C(=O)NC2CC2)nnc1-c1ccoc1C (stereo not drawn)	none
O=C(OCc1ccccc1)/C(=C(\O)c1ccccc1Br)c1ccc(-c2ccccc2)cn1	none
O=C(NCCN1CCOCC1)c1ccc(CS(=O)(=O)c2c(Cl)cccc2Cl)o1	DAX1 inh-1 7.2
c1ccc(NCc2cccnc2)cc1	none
CC(C)N(C)c1ncnc2c1ncn2[C@H]1CN(Cc2cccnc2)C[C@@H](CO)O1	ssDAF12 agonist 8.1 (no result: DAX1 inh-1)
CC(=O)c1cccc(-c2ccnc3c2CC(C(=O)Nc2ccc4c(c2)OCO4)O3)c1 (stereo not drawn)	none (no result: DAX1 inh-1)
CCCCCNC(=O)C(C1CC1)n1c(=O)c(-c2cc3ccccc3[nH]2)nc2ccccc21 (stereo not drawn)	none (no result: DAX1 inh-1)
O=C(O)c1ccc(Nc2nc3c(s2)CCCC3)cc1	none
CCOC(=O)c1sc(-c2ccc(F)cc2)cc1N	none
NNC(=O)c1ccc(CSc2nc3ccccc3s2)cc1	hcDAF12 agonist 6.1, hgDAF-12 ag 11
Cc1cccc(/C=N\NC(=O)c2csnn2)c1	none
O=C(NCCN1C(=O)S/C(=C\c2cccnc2)C1=O)C1CC(=O)N(Cc2ccco2)C1 (stereo not drawn)	ssDAF12 agonist 1.2
CN(C)c1ccc(N=Cc2nc(-c3ccccc3)oc2OC(=O)c2cccc(Cl)c2)cc1	hgDAF-12 ag 11.6
O=C(Nc1ccccc1)c1cc(C2CCCCN2S(=O)(=O)Cc2cccc(C(F)(F)F)c2)on1 (stereo not drawn)	none (no result: DAX1 inh-1)
CC(On1nnc2ccc(S(=O)(=O)N3CCOCC3)cc21)C(=O)Nc1ccccc1F (stereo not drawn)	DAX1 inh-1 5.0
CCN1CCN(c2ncnc3c2cnn3-c2ccc(Cl)cc2)CC1	hgDAF-12 ag 12
CCn1cc(CN2CCN(Cc3ccc(C)o3)C(CCO)C2)c2ccccc21 (stereo not drawn)	hcDAF12 agonist 5.6
CC(C)(C)c1nnc(NC(=S)Nc2ccccc2)s1	hgDAF-12 ag 11
Cc1ccc(N(CC(=O)N/N=C/c2cccc(Br)c2)S(C)(=O)=O)cc1	ssDAF12 agonist 1.4
Cn1nnnc1SCC(=O)NCc1ccc2c(c1)OCO2	none
C[n+]1c(/C=C/c2ccc3c(c2)OCO3)ccc2ccccc21	DAX1 inh-1 6.0
Cc1ccc(C)c(C(=O)COc2ccc(C)nc2[N+](=O)[O-])c1	none
C=CCn1cnc2c(nnn2Cc2ccc(F)cc2)c1=O	DAX1 inh-1 4.6
CC(C)(C)c1ccc(C#C[C@@H]2C=C[C@H](O)[C@@H](COC(=O)Nc3ccccc3)O2)cc1	ssDAF12 agonist 1.9, hcDAF12 agonist 5.8 (no result: DAX1 inh-1)
COc1ccc(N=Cc2nc(-c3ccccc3)oc2OC(C)=O)cc1	none
Cc1cccc2nc(CSc3nnnn3-c3ccccc3)cn12	none
Cc1cccc(C)c1NC(=O)CN(C)C(=O)c1ccccc1Sc1ccccc1C#N	none
CC1CC(=O)c2cnc(Nc3ccccc3)nc2C1 (stereo not drawn)	DAX1 inh-2 4.0
COC(=O)[C@]12C[C@H](CC(=O)NCC34CC5CC(CC(C5)C3)C4)C(=O)N(Cc3ccco3)C1=C[C@H](C(C)(C)C)O[C@@H]2C	none (no result: DAX1 inh-1)
CCCCCNC(=O)C(c1cc2ccccc2o1)n1c(=O)c(-c2cc3ccccc3[nH]2)nc2ccccc21 (stereo not drawn)	hcDAF12 agonist 5.6 (no result: DAX1 inh-1)
COc1cnn(-c2ccc(C)cc2)c(=O)c1Br	none
COc1ccc(C(=O)CNc2ccc3ccccc3c2)cc1	hcDAF12 agonist 5.9 (no result: DAX1 inh-1)
CC1CCCCC1NC(=O)c1cc(Cl)nc2ccccc12 (stereo not drawn)	ssDAF12 agonist 1.4
COc1cc(OC)c(NC(=O)c2cccc(F)c2)cc1Cl	ssDAF12 agonist 1.2
C[C@H](CO)N1C[C@H](C)[C@@H](CN(C)C(=O)CN2CCOCC2)Oc2cc(Br)ccc2S1(=O)=O	none
CCOc1c2ccc(C(=O)NCCc3cccs3)cc2nn1CC	hgDAF-12 ag 12
COc1ccc(-c2cc(NC=O)c3ncc(-c4ccc(C(C)=O)cc4)n3c2)cc1OC	SMARCA2 act 7.9 (no result: DAX1 inh-1)
COc1cccc(CNC(=O)CCNS(=O)(=O)c2cccs2)c1	none
Cn1nc(C(=O)O)c(=O)n(C)c1=O	none
O=C1C=C(c2ccc(Cl)c(C(F)(F)F)c2)C[C@@H](c2ccc(Cl)cc2)C1	none
Cc1cc(Cl)ccc1N(CC(=O)NCc1ccc2c(c1)OCO2)S(C)(=O)=O	none (no result: DAX1 inh-1)
COc1cc(-c2nnc3sc(C4CCCCC4)nn23)cc(OC)c1OC	none (no result: ssDAF12 agonist, hcDAF12 agonist, DAX1 inh-2, hgDAF-12 ag, SMARCA2 act)
O=C(OC1CCOC1=O)C1CCN(S(=O)(=O)c2ccccc2)CC1 (stereo not drawn)	none
COc1ccccc1CN(C)C[C@@H]1OCc2cnnn2CCCC(=O)N([C@H](C)CO)C[C@H]1C	DAX1 inh-1 4.2
CCCN1C(=O)C(NC(=O)c2ccncc2)(C(F)(F)F)C2=C1CC(C)(C)CC2=O (stereo not drawn)	ssDAF12 agonist 0.9
N/C(=N\OC(=O)c1ccccc1)C(C(=O)NOC(=O)c1ccccc1)C1CCCCC1 (stereo not drawn)	none
CCCNC(=O)N1C[C@H](O)COC[C@H]2O[C@@H](CC(=O)N[C@@H]3CCN(Cc4ccccc4)C3)CC[C@@H]21	none (no result: DAX1 inh-1)
CCn1c(NC(=O)c2ccccc2)nc2ccccc21	ssDAF12 agonist 2.3 (no result: DAX1 inh-1)
Cc1ccc(C(=O)Nc2ccsc2C(=O)O)cc1	none
O=C(NCC(c1ccco1)N1CCCCC1)c1cc2c(s1)CCCC2 (stereo not drawn)	DAX1 inh-2 4.2
CCc1ccc(C2c3[nH]c4ccccc4c3CCN2C(=O)CNC(N)=O)cc1 (stereo not drawn)	none
